SSB-PriA inh = K. pneumoniae PriA-SSBct interaction inhibition; AlphaScreen SSBct-PriA binding, biotinylated peptide; inhibition, % at 33 µM; actives 0.6% (n = 430,000); in the data active = inhibition mostly above about 37%, no sharp cut-off; inactive = mostly below about 20%;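 also: plate controls were negative control peptide for no effect and reference peptide for full effect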
RecA intein inh = blocks M. tuberculosis RecA intein splicing; P9WHJ3; cell-free RecA intein splicing, fluorescence; inhibition, % (no concentration beside the values); actives 0.75% (n = 290,000); in the data active = inhibition above about 30%;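 also: 0% = vehicle wells and 100% = reference inhibitor control wells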
SARS 3CLpro inh = SARS-CoV 3CLpro protease inhibition; P0C6X7; recombinant SARS-CoV 3CLpro, quenched FRET peptide cleavage; inhibition, % at 6 µM; actives 0.14% (n = 290,000); AID 1706; in the data active = inhibition above about 12%
CCHF vOTU inh = blocks the CCHF virus ovarian tumor domain protease. CCHFV vOTU protease, Pep-AMC fluorescence. inhibition, % at 11.5 µM. actives 0.55% (n = 370,000). AID 651958; in the data active = inhibition above about 30%; also: 0% = vehicle wells with enzyme and 100% = no enzyme wells
VHR inh abs = blocks human VHR1 dual specificity phosphatase; P51452; AID 1654; recombinant VHR phosphatase, pNPP absorbance; actives 0.52% (n = 290,000); inhibition, % at 13.3 µM; in the data active = inhibition above about 50%
GFP chromo cs = counter-screen: blocks GFP chromophore formation; shares compounds with RecA intein inh; cell-free GFP chromophore formation, fluorescence; EC50, µM; actives 83% (n = 2,100); AID 434968; call rule not given here
* = called active by the depositor; / = no result shown. An excerpt weighted towards active compounds, which were near 1.7% of everything screened.

SMILES	SSB-PriA inh	RecA intein inh	SARS 3CLpro inh	CCHF vOTU inh	VHR inh abs	GFP chromo cs
Cc1cc2nc(C)n(CCC(C)C)c2cc1C	-7	/	/	/	/	/
OC(COC(c1ccc(Cl)cc1)c1ccc(Cl)cc1)CN1CCc2ccccc2C1 (stereo not drawn)	-23	30*	-1	17	-5	>38
O=C(O)/C=C\C(=O)Nc1ccc(Oc2ccccc2)cc1	0	/	-1	-13	19	/
Cc1c(CCC(=O)O)c(C)n2c(nc3ccccc32)c1C(N)=O	-15	/	/	/	/	/
CC(=O)N/C(=C\c1ccccc1)C(=O)OCC(=O)c1ccccc1	-9	/	/	-5	/	/
Clc1ccc(OCCSc2nnc3sc4ccccc4n23)c(Cl)c1	-24	/	/	/	/	/
Cc1[nH]n(-c2ccccc2)c(=O)c1/C=C1\C=NN=C1c1ccccc1	/	82*	3	-4	-26	7.4*
CC(C)(C)C1=Nn2c(nnc2-c2ccccc2F)SC1	0	-2	0	/	30	/
Cc1cc(Cl)ccc1OCC(=O)NCCOC(=O)Nc1sc(=S)n(C)c1C	0	0	7	3	-6	/
COc1cc(/C=C2/SC(=S)NC2=O)ccc1OS(=O)(=O)c1ccc(C)cc1	37	36*	4	/	-15	23*
COc1ccccc1C(=O)Nc1ccnn1C1CCN(CCC(C)c2ccc(C)o2)CC1 (stereo not drawn)	-25	3	4	4	14	/
Oc1ccc(/C=N/Nc2ccc(C(F)(F)F)cn2)c(O)c1	/	42*	7	22	5	>38
O=C(O)COc1ccc(/C=C2/SC(=S)N(Cc3ccccc3)C2=O)cc1	40	53*	-1	20	6	36*
O=c1cc(-c2cccc3ccccc23)[nH][nH]1	-11	93*	-1	-10	25	3.5*
COc1cc(/C=C2\C(=O)N(CCC#N)N=C2C)ccc1OCC(=O)Nc1ccccc1	-5	79*	0	18	-5	5.6*
COc1cccc(/C=C2\SC(=S)N(CCCC(=O)N3CCCC3)C2=O)c1	-6	33*	-1	12	4	>38
N#Cc1c(NC(=O)C2=COCCO2)sc2c1CCN(Cc1ccccc1)C2	-9	/	/	/	/	/
O=C(NCc1ccccn1)c1ccc(OC2CCN(Cc3ccc(F)cc3F)CC2)cc1	-12	0	-4	-2	-8	/
CCN(CC)C(=O)CSc1nnc2nnc3cc(OC)ccc3n12	-6	31*	4	4	16	>38
O=C1c2cc(CO)cc(O)c2C(=O)c2c(O[C@@H]3OC(CO)[C@@H](O)[C@@H](O)[C@@H]3O)cccc21 (stereo partly drawn)	-15	3	/	0	/	/
Cc1cc(=O)c(OCc2ccccc2)cn1CC(=O)N1CCN(c2ccccc2)CC1	-11	/	/	/	/	/
CCOC(=O)c1nnc(-c2ccccc2)nc1Sc1ccccc1Cl	-13	40*	-5	-1	18	2*
O=C(N/N=C/c1cc(Cl)cc([N+](=O)[O-])c1O)c1ccccc1NS(=O)(=O)c1cccs1	/	33*	3	8	14	>38
CC1=C(C)/C(=N\OC(=O)/C=C/c2ccccc2)C=CC1=O	/	38*	-4	8	24	>38
CN(CCO)c1cc(Sc2nc3ccccc3s2)c2nonc2c1[N+](=O)[O-]	8	94*	-1	0	29	1.4*
SMILES	SSB-PriA inh	RecA intein inh	SARS 3CLpro inh	CCHF vOTU inh	VHR inh abs	GFP chromo cs
O=C(O)CN1C(=O)/C(=C\c2cccc(OC(=O)c3ccco3)c2)SC1=S	-7	31*	9	8	6	>38
O=C(Nc1cccc(OC(=O)c2ccco2)c1)c1ccco1	0	33*	-1	-2	34	>38
COc1ccc(-n2c(=O)[nH]cc(C(=O)Nc3ccc4c(c3)OCCO4)c2=O)cc1OC	-9	-4	1	10	21	/
Cc1[nH]n(-c2ccccc2)c(=O)c1C(C[N+](=O)[O-])c1ccccc1Cl (stereo not drawn)	-5	75*	1	0	34	15*
COc1ccc(-c2cc(N3CCC[C@H](C(=O)Nc4cccc(C)c4C)C3)ncn2)cc1	-11	/	/	/	/	/
CCOC1(OCC)C(c2ccc(Cl)cc2)C(C#N)(C#N)C1(OCC)OCC (stereo not drawn)	-24	56*	1	2	8	>38
N#Cc1ncc(Cc2ccccc2)nc1C#N	12	82*	-1	11	14	5*

High-throughput results: PubChem, several laboratories
